Inconclusive results are not listed. Calls of active or inactive are those of the source. Calls come from the whole dose curve; as a rule, active = well fitted curve in the direction sought with a large enough effect; inconclusive = small, poorly fitted or top-dose-only effect, or another doubt; inactive = no such curve, though single readings can be large; an effect the other way counts as inactive or inconclusive.
Potency is the fitted concentration of half-maximal effect.

One experiment is described as follows: qHTS of pediatric cancer cell lines to identify multiple opportunities for drug repurposing: Confirmatory screen for TC32 cells (AID 1347118).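 Note: cells exposed to compound for 48 h before the read; nearly all actives have a fitted effect of over 65% in size.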 Particulars: TC32 Ewing sarcoma cells viability qHTS; series mostly up to 45.9 µM. An outline of the steps:
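TC32 cells, 500-1,000/well in growth medium, compound-treated 48 h at 37 °C; viability from CellTiter-Glo luminescence. Primary screen: MIPE 11-point (0.78 nM–46 µM final), NPC 8-point (0.59 nM–46 µM final); confirmatory at 11-point dilutions.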
As for `COc1cc2cc(c1Cl)N(C)C(=O)C[C@H](OC(=O)C(C)C)[C@]1(C)O[C@H]1[C@H](C)[C@@H]1C[C@@](O)(NC(=O)O1)[C@H](OC)C=CC=C(C)C2`, the Potency is 0.4 nM (active).

As to `CC(C)(C)C(O)C(Oc1ccc(Cl)cc1)n1cncn1` (centres undefined), the Potency result was “inactive”.

Turning to `CC[C@@]1(O)C(=O)OCc2c1cc1n(c2=O)Cc2cc3ccccc3nc2-1`, the Potency was 18.5 nM (active).

As for `COc1ccc2c(c1)CN(C)CC2c1ccc(Cl)c(Cl)c1` (centres undefined), the Potency is 6570 nM (active).

Consider `C[C@@H]1O[C@@H](O[C@@H]2C=C3CC[C@@H]4[C@@H](CC[C@]5(C)[C@H](c6ccc(=O)oc6)CC[C@@]45O)[C@@]3(C)CC2)[C@H](O)[C@H](O)[C@H]1O`, for which the Potency was 23.3 nM (active).

For `CC[C@@H]1[C@@H](C)O[C@@](O)([C@@H](C)[C@H](O)[C@H](C)[C@H]2OC(=O)C=CC=C[C@@H](C)[C@@H]([C@@H](C)[C@@H](O)[C@H](C)[C@@]3(O)C[C@H](O[C@H]4C[C@H](O)[C@H](O)[C@H](C)O4)[C@H](CC)[C@@H](C)O3)OC(=O)C=CC=C[C@@H]2C)C[C@H]1O[C@H]1C[C@H](O)[C@H](O)[C@H](C)O1`, the Potency result was “inactive”.

Consider `Cc1[nH]nc2ccc(-c3cncc(OC[C@@H](N)Cc4c[nH]c5ccccc45)c3)cc12`, for which the Potency is 2330 nM (active).

As for `C[C@@H]1CC[C@@]2(OC1)O[C@H]1C[C@H]3[C@@H]4CC=C5C[C@@H](O[C@@H]6O[C@H](CO)[C@@H](O[C@@H]7O[C@@H](C)[C@H](O)[C@@H](O)[C@@H]7O)[C@H](O)[C@@H]6O[C@@H]6O[C@@H](C)[C@H](O)[C@@H](O)[C@@H]6O)CC[C@]5(C)[C@@H]4CC[C@]3(C)[C@@H]1[C@H]2C`, the Potency is 4140 nM (active).

As for `CC1=C(O)C(=O)C=C2C1=CC=C1[C@@]2(C)CC[C@@]2(C)[C@@H]3C[C@](C)(C(=O)O)CC[C@]3(C)CC[C@]12C`, the Potency was 1310 nM (active).

As for `CC(C)(O)C=CC(=O)[C@](C)(O)[C@H]1[C@H](O)C[C@]2(C)[C@@H]3CC=C4[C@@H](C=C(O)C(=O)C4(C)C)[C@]3(C)C(=O)C[C@@]12C`, the Potency is 827 nM (active).

For the compound `CC(=O)[O][Hg][c]1ccccc1`, the Potency was 827 nM (active).

For `O=c1[nH]c2ccc(Cl)cc2c(N[C@@H]2CN3CCC2CC3)c1-c1nc2ccccc2[nH]1`, the Potency is 465 nM (active).

`CC(C)[C@]12O[C@@H]1[C@@H]1O[C@]13[C@]1(O[C@H]1C[C@@H]1C4=C(CC[C@@]13C)C(=O)OC4)[C@H]2O`: the Potency was 73.7 nM (active).

For the compound `Cc1ccccc1-n1c(Cn2ncc3c(N)ncnc32)nc2cccc(C)c2c1=O`, the Potency is 1850 nM (active).

Regarding `Cc1ccccc1-n1c(Cn2cnc3c(N)ncnc32)nc2cccc(C)c2c1=O`, the Potency entry is “inactive”.

On to `O=C(N[C@H]1CN2CCC1CC2)c1ccc(Cl)cc1`, for which the Potency was 1650 nM (active).

In the case of `C[C@H]1CCCC=CC2C[C@H](O)C[C@@H]2[C@H](O)C=CC(=O)O1` (some centres undefined), the Potency was 117 nM (active).

A further experiment in a line: qHTS of pediatric cancer cell lines to identify multiple opportunities for drug repurposing: Confirmatory screen for MG 63 (6-TG R) cells (AID 1347119). Note: nearly all actives have a fitted effect of over 55% in size. Particulars: MG-63 (6-TG resistant) osteosarcoma viability; series mostly up to 45.9 µM. In short, it runs like this:
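Cells (500-1,000/well) in growth media were settled 5 h at 37 degrees C, then given compounds for 48 h. Viability was read as CellTiter-Glo luminescence. Primary runs used MIPE at 11 points (0.78 nM-46 µM) and NPC at 8 points (0.59 nM-46 µM); follow-ups used 11 points.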
In general terms: Quantitative high-throughput screening tests each substance at several concentrations.
For `COc1cc2cc(c1Cl)N(C)C(=O)C[C@H](OC(=O)C(C)C)[C@]1(C)O[C@H]1[C@H](C)[C@@H]1C[C@@](O)(NC(=O)O1)[C@H](OC)C=CC=C(C)C2`, the Potency was 1 nM (active).

As to `CC(C)(C)C(O)C(Oc1ccc(Cl)cc1)n1cncn1` (centres undefined), the Potency result is “inactive”.

In the case of `CC[C@@]1(O)C(=O)OCc2c1cc1n(c2=O)Cc2cc3ccccc3nc2-1`, the Potency was 73.7 nM (active).

On to `O=[N+]([O-])c1c(Cl)c(Cl)cc(Cl)c1Cl`, for which the Potency entry was “inactive”.

As to `C[C@@H]1O[C@@H](O[C@@H]2C=C3CC[C@@H]4[C@@H](CC[C@]5(C)[C@H](c6ccc(=O)oc6)CC[C@@]45O)[C@@]3(C)CC2)[C@H](O)[C@H](O)[C@H]1O`, the Potency is 7.4 nM (active).

For the compound `Cc1[nH]nc2ccc(-c3cncc(OC[C@@H](N)Cc4c[nH]c5ccccc45)c3)cc12`, the Potency is 3290 nM (active).

In the case of `C[C@@H]1CC[C@@]2(OC1)O[C@H]1C[C@H]3[C@@H]4CC=C5C[C@@H](O[C@@H]6O[C@H](CO)[C@@H](O[C@@H]7O[C@@H](C)[C@H](O)[C@@H](O)[C@@H]7O)[C@H](O)[C@@H]6O[C@@H]6O[C@@H](C)[C@H](O)[C@@H](O)[C@@H]6O)CC[C@]5(C)[C@@H]4CC[C@]3(C)[C@@H]1[C@H]2C`, the Potency was 2610 nM (active).

Turning to `CC1=C(O)C(=O)C=C2C1=CC=C1[C@@]2(C)CC[C@@]2(C)[C@@H]3C[C@](C)(C(=O)O)CC[C@]3(C)CC[C@]12C`, the Potency is 2330 nM (active).

On to `CC(C)(O)C=CC(=O)[C@](C)(O)[C@H]1[C@H](O)C[C@]2(C)[C@@H]3CC=C4[C@@H](C=C(O)C(=O)C4(C)C)[C@]3(C)C(=O)C[C@@]12C`, for which the Potency is 117 nM (active).

As to `CC(=O)[O][Hg][c]1ccccc1`, the Potency is 4140 nM (active).

On to `CC(C)[C@]12O[C@@H]1[C@@H]1O[C@]13[C@]1(O[C@H]1C[C@@H]1C4=C(CC[C@@]13C)C(=O)OC4)[C@H]2O`, for which the Potency is 32.9 nM (active).

For the compound `CC(C)N[C@@H]1CCn2c(=O)[nH]c3cccc(c32)[C@@H]1O`, the Potency entry was “inactive”.

The record behind these values is PubChem BioAssay (NCATS).
